# Measurements published in PubChem BioAssay AID1159580 (chemical genetic matrix, 2015).
# The campaign covered roughly 5,500 compounds. About 2,000 (36%) were called active. Not shown: some 18% with an inconclusive outcome. Some of the results follow. Unmarked numbers belong to inactive results. Rule as the data show it: active = normalized growth mostly below about 0.91 (no sharp cut-off); inconclusive = no clear call, values can overlap the other calls; inactive = mostly above about 0.92.
# Experiment: chemical genetic growth profiling, strain panel (AID 1159580);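 also: tested at 20 µM; growth read once vehicle control cultures reached saturation at 30 °C; 1 = growth at the plate median or of vehicle wells; lower values mean less growth of the strain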
# Conditions: S. cerevisiae deletion strains, growth OD
smiles,measurement,setting,value
COc1ccc(CC2CCC(=NOC(=O)c3ccc(C(C)(C)C)cc3)CC2)cc1 (stereo unspecified),normalized growth,"locus YAR019C, strain CDC15, stronger effect = lower value",0.991
same,normalized growth,"locus YBL105C, strain PKC1, stronger effect = lower value",1.01
same,normalized growth,"locus YBR135W, strain CKS1, stronger effect = lower value",0.988
same,normalized growth,"locus YBR136W, strain MEC1, stronger effect = lower value",0.985
same,normalized growth,"locus YBR160W, strain CDC28, stronger effect = lower value",0.993
same,normalized growth,"locus YDL017W, strain CDC7, stronger effect = lower value",0.982
same,normalized growth,"locus YDL028C, strain MPS1, stronger effect = lower value",0.984
same,normalized growth,"locus YDL101C, strain DUN1, stronger effect = lower value",0.977
same,normalized growth,"locus YDL108W, strain KIN28, stronger effect = lower value",0.984
same,normalized growth,"locus YDL132W, strain cdc53, stronger effect = lower value",0.977
same,normalized growth,"locus YDL214C, strain PRR2, stronger effect = lower value",0.947
same,normalized growth,"locus YDR052C, strain DBF4, stronger effect = lower value",0.975
same,normalized growth,"locus YDR054C, strain cdc34, stronger effect = lower value",0.98
same,normalized growth,"locus YDR226W, strain ADK1, stronger effect = lower value",0.979
same,normalized growth,"locus YDR477W, strain SNF1, stronger effect = lower value",0.946
same,normalized growth,"locus YER123W, strain YCK3, stronger effect = lower value",0.927
same,normalized growth,"locus YER133W, strain GLC7, stronger effect = lower value",0.936
same,normalized growth,"locus YFL009W, strain cdc4, stronger effect = lower value",0.969
same,normalized growth,"locus YFL029C, strain CAK1, stronger effect = lower value",0.988
same,normalized growth,"locus YFR003C, strain YPI1, stronger effect = lower value",0.983
same,normalized growth,"locus YFR019W, strain FAB1, stronger effect = lower value",0.972
same,normalized growth,"locus YFR028C, strain CDC14, stronger effect = lower value",0.975
same,normalized growth,"locus YGR040W, strain KSS1, stronger effect = lower value",0.936
same,normalized growth,"locus YGR052W, strain FMP48, stronger effect = lower value",0.958
same,normalized growth,"locus YGR092W, strain DBF2, stronger effect = lower value",0.999
same,normalized growth,"locus YHR030C, strain SLT2, stronger effect = lower value",0.828 (active)
same,normalized growth,"locus YHR079C, strain IRE1, stronger effect = lower value",0.999
same,normalized growth,"locus YHR082C, strain KSP1, stronger effect = lower value",1.01
same,normalized growth,"locus YHR205W, strain SCH9, stronger effect = lower value",0.999
same,normalized growth,"locus YIL147C, strain SLN1, stronger effect = lower value",0.978
same,normalized growth,"locus YJL095W, strain BCK1, stronger effect = lower value",0.952
same,normalized growth,"locus YJL128C, strain PBS2, stronger effect = lower value",0.993
same,normalized growth,"locus YJL157C, strain FAR1, stronger effect = lower value",0.955
same,normalized growth,"locus YJR016C, strain ILV3, stronger effect = lower value",0.99
same,normalized growth,"locus YJR066W, strain TOR1 (second series), stronger effect = lower value",0.909
same,normalized growth,"locus YJR066W, strain TOR1, stronger effect = lower value",1.06
same,normalized growth,"locus YKL048C, strain ELM1, stronger effect = lower value",0.953
same,normalized growth,"locus YKL067W, strain YNK1, stronger effect = lower value",0.951
same,normalized growth,"locus YKL101W, strain HSL1, stronger effect = lower value",0.941
same,normalized growth,"locus YKL193C, strain SDS22, stronger effect = lower value",0.987
same,normalized growth,"locus YKL203C, strain TOR2, stronger effect = lower value",1.01
same,normalized growth,"locus YLR113W, strain HOG1, stronger effect = lower value",0.844 (active)
same,normalized growth,"locus YLR133W, strain CKI1, stronger effect = lower value",0.961
same,normalized growth,"locus YLR403W, strain SFP1, stronger effect = lower value",1.01
same,normalized growth,"locus YML070W, strain DAK1, stronger effect = lower value",0.93
same,normalized growth,"locus YMR001C, strain CDC5, stronger effect = lower value",0.986
same,normalized growth,"locus YMR205C, strain PFK2 (second series), stronger effect = lower value",0.959
same,normalized growth,"locus YMR277W, strain FCP1, stronger effect = lower value",0.976
same,normalized growth,"locus YNL006W, strain LST8, stronger effect = lower value",1
same,normalized growth,"locus YNL020C, strain ARK1, stronger effect = lower value",0.964
same,normalized growth,"locus YNL161W, strain CBK1, stronger effect = lower value",0.994
same,normalized growth,"locus YNL183C, strain NPR1, stronger effect = lower value",1.06
same,normalized growth,"locus YNL207W, strain RIO2, stronger effect = lower value",0.973
same,normalized growth,"locus YNL222W, strain SSU72, stronger effect = lower value",0.993
same,normalized growth,"locus YNL307C, strain MCK1 (second series), stronger effect = lower value",0.94
same,normalized growth,"locus YOL078W, strain AVO1, stronger effect = lower value",0.988
same,normalized growth,"locus YOL136C, strain PFK27, stronger effect = lower value",0.956
same,normalized growth,"locus YOR061W, strain CKA2, stronger effect = lower value",0.963
same,normalized growth,"locus YOR119C, strain RIO1, stronger effect = lower value",1.02
same,normalized growth,"locus YOR231W, strain MKK1, stronger effect = lower value",0.975
same,normalized growth,"locus YOR329C, strain SCD5, stronger effect = lower value",0.998
same,normalized growth,"locus YPL031C, strain PHO85, stronger effect = lower value",0.937
same,normalized growth,"locus YPL153C, strain RAD53, stronger effect = lower value",0.924
same,normalized growth,"locus YPL204W, strain HRR25, stronger effect = lower value",0.916
same,normalized growth,"locus YPL209C, strain IPL1, stronger effect = lower value",0.988
same,normalized growth,"locus YPL256C, strain CLN2, stronger effect = lower value",0.881
same,normalized growth,"locus YPR025C, strain CCL1, stronger effect = lower value",0.999
same,normalized growth,"locus YPR106W, strain ISR1, stronger effect = lower value",0.986
same,normalized growth,"locus YPR111W, strain DBF20, stronger effect = lower value",0.98
same,normalized growth,"strain NNK1, stronger effect = lower value",0.977
same,normalized growth,"strain TSCII, stronger effect = lower value",0.978
